This passage reports inhibition results from PubChem BioAssay.

Broadly, the inhibition is the drop in the measured response relative to a control, in per cent.

The source made the active and inactive calls. Cut-off read from the data, not from the text of the source, unless noted: active = inhibition above about 33%; inactive = the rest.

The nature of test [1]: StAR promoter reporter inhibitors, counter-screen for LRH-1 inverse agonist project, cell-based, luminescence, high throughput (AID 651611; in the data active = inhibition above about 28%). The following applies: StAR promoter luciferase reporter counterscreen, at 3.6 µM, stronger effect = higher value. In general terms: The purpose of a counterscreen is to sort out artefacts and off-target activity.
The target of test [2] is Nuclear receptor subfamily 5 group A member 2 (Homo sapiens) (UniProt O00482). Briefly: NR5A2 activity suppression in reporter cells – cell-based, luminescence, confirmation (AID 651613; in the data active = inhibition above about 42%;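 note: HEK293T cells co-transfected with LRH-1 and StAR promoter luciferase reporter; 0% = vehicle wells and 100% = parental cells lacking receptor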). To be noted: cell-based LRH-1 luciferase reporter, inverse agonism; at 3.6 µM; stronger effect = higher value.
Nuclear receptor subfamily 5 group A member 2 (Homo sapiens), sequence (O00482 whole entry, looked up): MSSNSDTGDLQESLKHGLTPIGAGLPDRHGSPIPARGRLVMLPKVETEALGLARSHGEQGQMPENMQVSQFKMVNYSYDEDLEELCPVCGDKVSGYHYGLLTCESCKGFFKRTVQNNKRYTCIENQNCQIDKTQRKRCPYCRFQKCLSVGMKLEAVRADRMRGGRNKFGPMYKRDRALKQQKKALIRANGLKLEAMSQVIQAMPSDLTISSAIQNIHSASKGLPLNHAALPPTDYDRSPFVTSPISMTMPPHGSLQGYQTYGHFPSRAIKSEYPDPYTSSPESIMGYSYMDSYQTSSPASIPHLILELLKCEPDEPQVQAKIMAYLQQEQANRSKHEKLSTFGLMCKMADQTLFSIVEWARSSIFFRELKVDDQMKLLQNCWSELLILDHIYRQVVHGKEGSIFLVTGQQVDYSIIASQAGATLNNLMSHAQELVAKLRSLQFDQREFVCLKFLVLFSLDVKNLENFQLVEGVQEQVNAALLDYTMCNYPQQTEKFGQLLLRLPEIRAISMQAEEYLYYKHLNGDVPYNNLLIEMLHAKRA
Test [3] deals with Steroidogenic factor 1 (Homo sapiens) (UniProt Q13285). Briefly: inverse agonism at SF1 nuclear receptor – cell-based, luminescence, high throughput, counter-screen for LRH-1 inverse agonist project (AID 651614; in the data active = inhibition above about 44%;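 note: cells cotransfected with StAR promoter reporter and SF1 expression vector; 0% = vehicle on cells with receptor and 100% = vehicle on cells lacking receptor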). To be noted: cell-based SF1 luciferase reporter, at 3.6 µM, stronger effect = higher value.
Steroidogenic factor 1 (Homo sapiens), sequence (Q13285 whole entry, looked up, the tested form may be a part): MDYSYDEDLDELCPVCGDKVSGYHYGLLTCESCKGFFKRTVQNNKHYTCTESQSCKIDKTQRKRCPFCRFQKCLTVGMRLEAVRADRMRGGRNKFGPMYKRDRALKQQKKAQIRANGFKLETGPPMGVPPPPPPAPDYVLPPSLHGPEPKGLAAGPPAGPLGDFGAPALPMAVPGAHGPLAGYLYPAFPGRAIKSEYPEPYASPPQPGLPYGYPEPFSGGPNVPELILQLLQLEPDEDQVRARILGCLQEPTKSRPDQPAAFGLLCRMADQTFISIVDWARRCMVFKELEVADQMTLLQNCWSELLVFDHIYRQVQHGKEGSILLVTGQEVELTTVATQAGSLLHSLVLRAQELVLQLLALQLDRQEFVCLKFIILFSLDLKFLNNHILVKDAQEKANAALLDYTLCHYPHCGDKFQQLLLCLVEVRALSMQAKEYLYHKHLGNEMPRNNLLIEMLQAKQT
The nature of test [4]: compounds suppressing VP16-driven luciferase signal – cell-based, luminescence, high throughput, counter-screen for LRH-1 inverse agonist project (AID 651615). The following applies: Gal4-VP16 luciferase reporter cells, at 3.6 µM, stronger effect = higher value.

Regarding `O=C(c1ccc([N+](=O)[O-])o1)N1CCN(c2nc3c(F)cc(F)cc3s2)CC1`, the inhibition in test [1] was -14.9% (inactive); in test [2] it was 60.2% (active); in test [3], 60.4% (active); in test [4], -0.11% (inactive).
With `O=C(COC(=O)C1CC1)NCCc1ccc(Cl)cc1`, the inhibition is 4.21% (inactive) in test [1], 45.3% (active) in test [2], 39.1% (inactive) in test [3] and -2.95% (inactive) in test [4].
For the compound `O=C(Cc1cccs1)N/N=C\c1ccc([N+](=O)[O-])s1`, the inhibition is 12.1% (inactive) in test [1], 64.9% (active) in test [2], 56.4% (active) in test [3] and 12.6% (inactive) in test [4].
In the same order, the values of `COc1ccc(CCNC(=O)COC(=O)c2cc(Cl)nc(Cl)c2)cc1` are 3.74% (inactive), 47.4% (active), 51.4% (active) and -2.65% (inactive).
In the same order, the values of `O=C1c2ccccc2-n2c1nc1ccccc1c2=O` are 41.1% (active), 66.7% (active), 57.8% (active) and 51% (active).
In the same order, the values of `CCOC(=O)c1ccc(N2CCN(C(=O)c3ccccc3)CC2)c(NC(=O)c2ccco2)c1` are 26.2% (inactive), 38.6% (inactive), 40.9% (inactive) and -26.2% (inactive).
Consider `Cc1ccc(-n2nnnc2-c2ccccc2Br)cc1`, for which the inhibition in test [1] is 7.41% (inactive); in test [2], 57.2% (active); in test [3], 52% (active); in test [4], 4.92% (inactive).
Consider `COc1cccc(-c2cnc3c(NC(C)=O)cc(-c4ccc(S(C)(=O)=O)cc4)cn23)c1`, for which the inhibition in test [1] is 15.6% (inactive); in test [2], 53.3% (active); in test [3], 41.6% (inactive); in test [4], -13.3% (inactive).
Regarding `Cc1ccc(S(=O)(=O)Oc2ccccc2/C=N/NC(N)=S)cc1`, the inhibition is 42.5% (active) in test [1], 70.6% (active) in test [2], 66.8% (active) in test [3] and 47.2% (active) in test [4].
In the same order, the values of `COCC1CCCN(C(=O)c2cc(COc3ccc4ncccc4c3)on2)C1` (stereo unspecified) are 30.9% (active), 58.5% (active), 64.1% (active) and 47.7% (active).
For `COc1ccc(-c2cc3ccccc3oc2=O)cc1NC(=O)c1ccc([N+](=O)[O-])o1`, in that order: -51.4% (inactive), 16% (inactive), 22.5% (inactive) and -68.2% (inactive).
Turning to `O=C(CCl)NCCCN(C(=O)C(Cl)Cl)c1ccc([N+](=O)[O-])cc1`, the inhibition was 16.7% (inactive) in test [1], 59.2% (active) in test [2], 53.5% (active) in test [3] and -8.07% (inactive) in test [4].
In the same order, the values of `C#Cc1cccc(Nc2nc(NCCOC)nc3ccsc23)c1` are 26.9% (inactive), 47.1% (active), 57.4% (active) and 5.35% (inactive).
In the same order, the values of `COc1ccc(CNC(=O)c2cccc3c(-c4cnn(C)c4)coc23)cc1OC` are 12.8% (inactive), 46.2% (active), 46% (active) and 36.4% (active).
In the same order, the values of `CCCc1cc(NCC2CCCO2)n2c(nc3ccccc32)c1C#N` (stereo unspecified) are -0.55% (inactive), 40.1% (inactive), 35.5% (inactive) and 1.26% (inactive).
Take `CCCn1c2c(c(=N)c3c1CCC3)CCCC2`: the inhibition in test [1] is 4.81% (inactive); in test [2], 61.8% (active); in test [3], 55% (active); in test [4], 44.9% (active).
On to `N#Cc1c2c(c(NCCOCCO)n3c1nc1ccccc13)CCCC2`, for which the inhibition is 4.14% (inactive) in test [1], 40.5% (inactive) in test [2], 31.7% (inactive) in test [3] and -0.15% (inactive) in test [4].
Turning to `Nc1ccc(Nc2ccncc2[N+](=O)[O-])cc1`, the inhibition was 2.61% (inactive) in test [1], 65.6% (active) in test [2], 61.9% (active) in test [3] and 15.7% (inactive) in test [4].
As for `NC(=S)N/N=C/c1ccc(-c2ccc([N+](=O)[O-])cc2)o1`, the inhibition was -7.04% (inactive) in test [1], 52.5% (active) in test [2], 44.5% (active) in test [3] and 13.5% (inactive) in test [4].
`O=[N+]([O-])c1cc2ncccc2c2ncccc12`: the inhibition in test [1] was 42.1% (active); in test [2] it was 56.2% (active); in test [3] it was 53.1% (active); in test [4] it was -8.8% (inactive).
On to `Nc1cccc(OCCCCCOc2cccc(N)c2)c1`, for which the inhibition in test [1] is -18.2% (inactive); in test [2], 41.7% (active); in test [3], 54% (active); in test [4], -5% (inactive).
In the same order, the values of `Cc1[nH]c2ccccc2c1/C=N/Nc1ccc([N+](=O)[O-])cc1` are -1.71% (inactive), 55.8% (active), 56.5% (active) and -3.15% (inactive).
As for `COc1ccc(-c2cc3nc(-c4ccccc4)cc(N4CCN(C(C)=O)CC4)n3n2)cc1`, the inhibition is 32.4% (active) in test [1], 31.1% (inactive) in test [2], 39.3% (inactive) in test [3] and -11.9% (inactive) in test [4].
For `Cc1cc(NC(=O)CSc2nc3c(sc4ccccc43)c(=O)n2CCCN2CCOCC2)n[nH]1`, in that order: 48% (active), 70.3% (active), 44.2% (active) and -8.59% (inactive).
As for `CCc1ccccc1NC(=O)CSc1nnc([C@@H](NC(=O)OC(C)(C)C)C(C)CC)o1` (stereo partly specified), the inhibition is -3.97% (inactive) in test [1], 39.5% (inactive) in test [2], 30.1% (inactive) in test [3] and 4.95% (inactive) in test [4].
Take `COc1ccc(N2C(=O)C(Cl)=C(N3CCOCC3)C2=O)cc1`: the inhibition in test [1] is 6.88% (inactive); in test [2], 34.9% (inactive); in test [3] it was 7.54% (inactive); in test [4] it was 7.03% (inactive).
Take `COc1ccc2c(c1)/C(=C/c1cc(OC)c(OC)c(OC)c1)C(=O)N2`: the inhibition was 52% (active) in test [1], 51% (active) in test [2], 48.2% (active) in test [3] and 41.6% (active) in test [4].
For `O=[N+]([O-])c1ccc(N2CCN(S(=O)(=O)c3ccccc3)CC2)cc1NCc1cccnc1`, in that order: 6.64% (inactive), 61% (active), 43.3% (active) and 14.6% (inactive).
`CCOC(=O)N1CCc2cc(OC)c(OC)c3c2c1cc1cc(OC)c(OC)cc13`: the inhibition was 60.1% (active) in test [1], 70.3% (active) in test [2], 67.3% (active) in test [3] and -28.7% (inactive) in test [4].
For `COc1cc2cc(C(=O)NC(C)c3cccc4ccccc34)c(N)nc2cc1OC` (stereo unspecified), in that order: 34.5% (active), 43.9% (active), 59.1% (active) and 23.9% (inactive).
For `COc1ccc(C(=O)OCC(=O)Nc2ccc(N3CCOCC3)cc2)cc1OC`, the inhibition in test [1] was 10.1% (inactive); in test [2] it was 52.8% (active); in test [3], 51.7% (active); in test [4], -1.85% (inactive).
As for `Cc1ccc(NC(=O)c2ccc([N+](=O)[O-])o2)cc1S(=O)(=O)N1CCOCC1`, the inhibition in test [1] is 17.7% (inactive); in test [2] it was 58.5% (active); in test [3] it was 58.8% (active); in test [4] it was -4.03% (inactive).
In the same order, the values of `O=C(Nc1ccccc1C(=O)NC1CC1)c1ccc([N+](=O)[O-])o1` are 22.3% (inactive), 62.9% (active), 65.1% (active) and -5.35% (inactive).
For `CS(=O)(=O)N1Cc2cc(C(=O)NCC3CC3)nc(-c3cccc(-c4cccnc4)c3)c2[C@@H]1CCO`, in that order: 8.47% (inactive), 49.4% (active), 47.5% (active) and -12.3% (inactive).
Regarding `CCOc1cc(/C=N/Nc2nnc(C)n2N)ccc1O`, the inhibition was -6% (inactive) in test [1], 18.2% (inactive) in test [2], 22.2% (inactive) in test [3] and 2.17% (inactive) in test [4].
For `CCc1cc(=O)[nH]c(SCC(=O)Nc2ccc3c(c2)OCCO3)n1`, in that order: 4.24% (inactive), 40.6% (inactive), 45.7% (active) and 0.13% (inactive).
In the same order, the values of `CCOc1ccc(NC(=O)COC(=O)COc2cccc3c2OC(C)(C)C3)cc1` are 1.8% (inactive), 61.5% (active), 60.5% (active) and -1.47% (inactive).
`Nc1nc2ccc(Cl)cc2cc1C(=O)NCc1ccc(Oc2ccccc2)cc1`: the inhibition in test [1] is 14.7% (inactive); in test [2] it was 54.2% (active); in test [3] it was 51.1% (active); in test [4], 45.7% (active).
Regarding `O=C(NCCCNc1ccc([N+](=O)[O-])cc1)C(F)(F)F`, the inhibition in test [1] is 9.72% (inactive); in test [2] it was 54.9% (active); in test [3] it was 52.4% (active); in test [4] it was -18.2% (inactive).
Turning to `O=C(Nc1ccc2oc(-c3ccncc3)nc2c1)c1ccc([N+](=O)[O-])o1`, the inhibition in test [1] was 34.1% (active); in test [2], 63.7% (active); in test [3], 66.2% (active); in test [4], -13.7% (inactive).
With `OC1(c2ccc(OC(F)F)cc2)CSC(=Nc2cccnc2)N1C1CC1` (stereo unspecified), the inhibition in test [1] was 11.3% (inactive); in test [2], 43.3% (active); in test [3], 48.8% (active); in test [4] it was 40% (active).
For `COc1cc(C2CC(=O)c3c([nH]c(C(=O)OCCOC(C)C)c3C)C2)cc(OC)c1OC` (stereo unspecified), in that order: 24.2% (inactive), 40% (inactive), 56.8% (active) and 43.3% (active).
In the same order, the values of `O=C(CN1C(=O)CCC1=O)Nc1ccc(Br)cc1` are 15.1% (inactive), 60.2% (active), 52.2% (active) and -3.7% (inactive).
Take `CCCc1nc(SCC(=O)c2ccc(F)cc2)c2ccccc2n1`: the inhibition in test [1] is 5.26% (inactive); in test [2], 46.9% (active); in test [3], 55.7% (active); in test [4] it was -0.25% (inactive).
For `O=C(Nc1cccc(S(=O)(=O)Nc2ccc(Cl)cc2)c1)c1ccc(Cl)nc1`, in that order: 41.3% (active), 65% (active), 63.3% (active) and 56.9% (active).
For `CCn1nnnc1SCC(=O)N(C)C1CCS(=O)(=O)C1` (stereo unspecified), in that order: 12.5% (inactive), 47.9% (active), 48.1% (active) and -0.7% (inactive).
In the same order, the values of `CCN(CC)S(=O)(=O)c1ccc(NC(=O)c2ccc(CN3CCOCC3)cc2)cc1` are 23.9% (inactive), 57.5% (active), 57.4% (active) and 54.4% (active).
As to `Cc1ccc(Cn2cnc3ccccc32)cc1C`, the inhibition is 2.29% (inactive) in test [1], 36.2% (inactive) in test [2], 32.6% (inactive) in test [3] and 7.91% (inactive) in test [4].
Take `Cc1ccc(C(=O)N/N=C\c2ccc([N+](=O)[O-])o2)cn1`: the inhibition in test [1] was 24.3% (inactive); in test [2] it was 59% (active); in test [3], 57% (active); in test [4], 0.83% (inactive).
In the same order, the values of `CC(C)CC1(C)NC(=O)N(CC(=O)Nc2ccc3c(c2)OCCO3)C1=O` (stereo unspecified) are 16.7% (inactive), 54.2% (active), 53% (active) and 7.91% (inactive).
As for `CCCCc1c(O)nc(SCC(=O)Nc2ccc3c(c2)CCC3)[nH]c1=O`, the inhibition is 6.25% (inactive) in test [1], 37.2% (inactive) in test [2], 51.8% (active) in test [3] and 0.43% (inactive) in test [4].
In the same order, the values of `NC(=S)NNc1cc(Cl)cc(Cl)c1` are 12.8% (inactive), 50.1% (active), 40.4% (inactive) and 11.7% (inactive).
In the same order, the values of `CC(NC(=O)c1ccco1)C(c1cccs1)N1CCN(c2ccccc2)CC1` (stereo unspecified) are 6.91% (inactive), 34.9% (inactive), 34.2% (inactive) and -0.25% (inactive).
In the case of `Cc1ccc(C)c(NC(=O)CSc2nnc(CCNC(=O)OC(C)(C)C)o2)c1`, the inhibition was 20.9% (inactive) in test [1], 59.2% (active) in test [2], 59.8% (active) in test [3] and -2.78% (inactive) in test [4].
